FBPA Giardia inh – qHTS Assay for Inhibitors of Fructose-1,6-bisphosphate Aldolase from Giardia Lamblia; A8B2U2; purified Giardia FBPA; Potency, µM (series often up to 59.6 µM), inactives show top-dose activity, negative = inhibition, hits mostly inhibitors; 290,000 tested, 0.71% active; AID 2451, 2010; also: nearly all actives have a fitted effect of over 55% in size
Target sequence (A8B2U2 whole entry, looked up): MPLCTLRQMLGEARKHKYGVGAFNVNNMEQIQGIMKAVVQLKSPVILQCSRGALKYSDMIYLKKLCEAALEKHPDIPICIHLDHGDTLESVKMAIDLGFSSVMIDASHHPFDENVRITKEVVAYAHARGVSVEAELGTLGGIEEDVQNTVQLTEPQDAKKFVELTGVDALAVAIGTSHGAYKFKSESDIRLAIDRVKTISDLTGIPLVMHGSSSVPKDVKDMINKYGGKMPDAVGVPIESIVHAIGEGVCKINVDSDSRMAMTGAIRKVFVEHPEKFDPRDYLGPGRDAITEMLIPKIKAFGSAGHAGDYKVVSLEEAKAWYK
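40 nM FBPA preincubated 10 min at RT with compound (up to 57.5 uM final), then substrate plus GAPDH/TPI/NAD/arsenate coupling and diaphorase/resazurin added. Fluorescence read after 20 min at RT, 525/598 nm.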
AmpC no deterg – qHTS Inhibitors of AmpC Beta-Lactamase (assay without detergent); 330,000 tested, 0.52% active; P00811; Potency, µM (highest dose often 57.1 µM), without a hit: at the highest dose activity change, negative = inhibition, usual class: inhibitors; AmpC nitrocefin hydrolysis, absorbance 480 nm, 0.0001% Triton; AID 485341, 2010;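 also: plate controls were no compound for no effect and no enzyme for full effect; nearly all actives have a fitted effect of over 20% in size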
Target sequence (P00811 whole entry, looked up): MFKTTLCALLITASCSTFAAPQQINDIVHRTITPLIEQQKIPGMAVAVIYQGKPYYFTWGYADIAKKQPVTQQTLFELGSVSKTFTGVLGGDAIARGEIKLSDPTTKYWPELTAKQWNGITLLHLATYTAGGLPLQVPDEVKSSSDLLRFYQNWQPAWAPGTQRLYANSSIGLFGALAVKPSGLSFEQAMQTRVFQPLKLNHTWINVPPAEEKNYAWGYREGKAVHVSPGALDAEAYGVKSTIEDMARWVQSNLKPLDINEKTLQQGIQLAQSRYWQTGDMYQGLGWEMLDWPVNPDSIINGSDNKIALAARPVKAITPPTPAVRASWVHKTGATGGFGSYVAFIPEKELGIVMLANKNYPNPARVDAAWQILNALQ
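AmpC (5.3 nM in the dispensed reagent) in 20 mM phosphate pH 7.0 with 0.01% (detergent screen) or 0.0001% Triton X-100 was preincubated with compounds for 15 min at room temperature. Nitrocefin was then added from an 800 uM solution, and hydrolysis was followed at 480 nm.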
AmpC detergent – qHTS Inhibitors of AmpC Beta-Lactamase (assay with detergent); Potency, µM (titrated, usually from 114 µM), for inactives: at the highest dose activity change, negative = inhibition, actives largely listed as inhibitors; P00811; 370,000 tested, 0.041% active; AID 485294, 2010; AmpC hydrolysis of nitrocefin, absorbance 480 nm, 0.01% Triton;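 also: 0% = no-compound wells and -100% = no-enzyme wells; nearly all actives have a fitted effect of over 25% in size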
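AmpC (5.3 nM in the dispensed reagent) in 20 mM phosphate pH 7.0 with 0.01% (detergent screen) or 0.0001% Triton X-100 was preincubated with compounds for 15 min at room temperature. Nitrocefin was then added from an 800 uM solution, and hydrolysis was followed at 480 nm.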
Sm TGR inh – qHTS Assay for the Inhibitors of Schistosoma Mansoni Peroxiredoxins; Schistosoma mansoni thioredoxin glutathione reductase (TGR), Q962Y6; purified TGR, DTNB reduction, TNB absorbance 405 nm; Potency, µM (highest dose often 114 µM), inactives show at the top dose activity change, negative = inhibition, actives largely listed as inhibitors; 360,000 tested, 3% active; AID 485364, 2010; also: nearly all actives have a fitted effect of over 60% in size
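Kinetic colorimetric format: TGR-catalysed, NADPH-driven DTNB reduction monitored via TNB absorbance. Enzyme dispensed at 20 nM; compound exposure 15 min at room temperature before reaction start.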
* hit, by the source's call; [ ] = another dose, or the depositor's remark. This is a sample that favours compounds with a hit; in the whole collection about 3.6% have one here. Calls follow the shape of the dose curve; as a rule, active = well fitted curve in the direction sought with a large enough effect; inconclusive = small, poorly fitted or top-dose-only effect, or another doubt; inactive = no such curve, though single readings can be large; an effect the other way counts as inactive or inconclusive. Unless noted, % is scaled to controls: 0 for no effect and ±100 for the full control effect; potency is read from the fitted curve at half-maximal effect.

For CNC(=O)COC(=O)/C=C/c1ccco1 the results were FBPA Giardia inh 1.7%, AmpC no deterg -4.0%, AmpC detergent -2.8% and Sm TGR inh 25.1µM*.
Screening O=C1C(=O)N(CCN2CCOCC2)C(c2ccccn2)/C1=C(/O)c1ccccc1 (stereo unspecified) returned FBPA Giardia inh inconclusive, AmpC no deterg 37.1%, AmpC detergent -5.3% and Sm TGR inh inconclusive.
`COc1ccc(CNC(=O)COC(=O)c2ccco2)cc1` gave FBPA Giardia inh -0.3%, AmpC no deterg -10.1% and AmpC detergent -8.0%.
`CC(C)c1ccc(N2C(=O)CC(Sc3ncn[nH]3)C2=O)cc1` (stereo unspecified) gave FBPA Giardia inh inconclusive, AmpC no deterg -21.3%, AmpC detergent -9.8% and Sm TGR inh 0.562µM*.
CCOC(=O)NC1(Nc2cccc(Cl)c2)Oc2ccccc2O1 was read as FBPA Giardia inh -1.8%, AmpC no deterg -27.3%, AmpC detergent -5.2% and Sm TGR inh 50.1µM*.
For CCOC(=O)C(O)(c1ccc(N(CC)S(=O)(=O)c2ccccc2)cc1)C(F)(F)F (stereo unspecified) the results were FBPA Giardia inh -5.8%, AmpC no deterg -6.3%, AmpC detergent -4.1% and Sm TGR inh 13.6%.
COC[C@H]1OC=C[C@@H](OC)[C@@H]1OC was read as FBPA Giardia inh 0.4%.
`COC(=O)N1C(=O)[C@@](c2ccc(OC)cc2)(C(C)C)N1C(=O)OC` gave FBPA Giardia inh 2.5%, AmpC no deterg 24.8%, AmpC detergent 3.4% and Sm TGR inh 28.2µM*.
O=C1C=Cc2ccccc2C1=O was read as FBPA Giardia inh 3.54µM*, AmpC no deterg inconclusive, AmpC detergent -0.3% and Sm TGR inh 11.2µM*.
`COc1ccc(-n2c(N)c(C(=O)NCc3ccco3)c3nc4ccccc4nc32)c(OC)c1` gave FBPA Giardia inh -26.2%, AmpC no deterg 167.4%, AmpC detergent inconclusive and Sm TGR inh 25.1µM*.
For COS(C)(=O)=O the results were FBPA Giardia inh -1.1%.
For COc1ccc(OC)c(NC(=O)c2c(NCc3cccs3)sc3c2CCCCC3)c1 the results were AmpC detergent 0.2% and Sm TGR inh 39.8µM*.
CCOC(=O)c1c(S(=O)(=O)N2CCC(C(=O)Nc3cccc(C#N)c3)CC2)c(C)n(C)c1C was read as AmpC detergent -7.9% and Sm TGR inh 3.7%.
CC(=O)NCc1ccc(C(=O)CCl)s1 was read as FBPA Giardia inh -11.2%, AmpC no deterg -29.2%, AmpC detergent -4.7% and Sm TGR inh 14.1µM*.
For Nc1nn(S(=O)(=O)c2cccc3nsnc23)cc1-c1ccc(Br)cc1 the results were FBPA Giardia inh -1.0%, AmpC no deterg 20µM*, AmpC detergent inconclusive and Sm TGR inh 5.8%.
`Cc1ccc(-c2nc(CS(=O)(=O)CC(=O)NC(C)CCc3ccccc3)c(C)o2)cc1` (stereo unspecified) gave AmpC detergent 7.8% and Sm TGR inh -21.6%.
CCCc1ccc(C(=O)/C=C/N(C)C)cc1 was read as FBPA Giardia inh 5.0%, AmpC no deterg -45.1%, AmpC detergent 7.1% and Sm TGR inh 3.6%.
Screening Oc1ccc(CNc2ccc(F)cc2)c2cccnc12 returned FBPA Giardia inh -0.2%, AmpC no deterg -33.7%, AmpC detergent inconclusive and Sm TGR inh inconclusive.
`CCN(C(=O)COC(=O)c1cc(-c2cccs2)nc2ccccc12)C1CCS(=O)(=O)C1` (stereo unspecified) gave FBPA Giardia inh -5.8%, AmpC no deterg 27.5%[11.4 µM], AmpC detergent inconclusive and Sm TGR inh -9.9%.
COc1cccc(C(c2c(O)nc(SC)n(C)c2=O)c2c(O)nc(SC)n(C)c2=O)c1 was read as FBPA Giardia inh 15.8%, AmpC no deterg -24.0%, AmpC detergent 2.4% and Sm TGR inh 7.08µM*.
CC(NC(=O)CCc1ccccc1)c1ccc2c(c1)OCO2 (stereo unspecified) was read as FBPA Giardia inh -6.1%, AmpC no deterg -0.1%, AmpC detergent -10.0% and Sm TGR inh 1.7%.
For CCCN1C(=O)c2ccc(C(=O)NCc3ccco3)cc2C1=O the results were FBPA Giardia inh 2.3%, AmpC no deterg -32.6%, AmpC detergent 1.8% and Sm TGR inh 31.6µM*.
`O=C1[C@@H]2C(c3cccnc3)=NO[C@@H]2C(=O)N1c1ccc2ccccc2c1` gave FBPA Giardia inh -2.7%, AmpC no deterg -23.4%, AmpC detergent -6.2% and Sm TGR inh 3.55µM*.
Screening CCCCCNC(=O)c1cc2c(=O)n3ccccc3nc2n1C returned AmpC detergent 13.0% and Sm TGR inh -6.7%.
Screening O=C(CN1CCCCC1)Nc1cccc(Oc2ccccc2)c1 returned FBPA Giardia inh 0.2%, AmpC no deterg 30.4%, AmpC detergent -6.2% and Sm TGR inh -6.5%.
Screening CC(C)N(C(=O)[C@H]1CC(CC(=O)NC(C)(C)C)C(=O)N2CCc3c([nH]c4ccccc34)[C@]12C)C(C)C (stereo partly specified) returned AmpC no deterg 221.5%.
CC(Cc1ccsc1)NC(=O)CCc1nnc(COc2ccccc2)o1 (stereo unspecified) was read as FBPA Giardia inh 3.1%, AmpC no deterg 46.4%, AmpC detergent 4.9% and Sm TGR inh 0.0%.
Cc1ccc2c(c1)N/C(=C(\C=C(/Cl)[N+](=O)[O-])[N+](=O)[O-])N2 was read as FBPA Giardia inh inconclusive, AmpC no deterg -27.7%, AmpC detergent 5.9% and Sm TGR inh 8.91µM*.
COc1cc2c(C#N)c(N3CCCC3)nc(N)c2c(N)n1 was read as FBPA Giardia inh 1.26µM*, AmpC no deterg 2.9%, AmpC detergent 4.7% and Sm TGR inh 7.2%.
For CC1(OC(=O)C2CCCC2)C(=O)C=C2C=C(c3ccsc3)OC=C2C1=O (stereo unspecified) the results were FBPA Giardia inh inconclusive, AmpC no deterg -16.6%, AmpC detergent -7.5% and Sm TGR inh 44.7µM*.
For CCOC(=O)C1CCN(CC(=O)Nc2cc(C)c3c(=O)oc4ccccc4c3n2)CC1 the results were AmpC detergent -4.8% and Sm TGR inh 3.2%.
For CC(=O)Nc1nc(Cn2nnc(-c3ccc4c(c3)OCO4)n2)nc(N(C)C)n1 the results were FBPA Giardia inh 0.1%, AmpC no deterg -15.1%, AmpC detergent inconclusive and Sm TGR inh -4.4%.
CCOC(=O)CN(Cc1cc(OC)cc(N(C)C)c1OC)C(=O)C1CC(CO[Si](C)(C)C(C)(C)C)=CN1C(=O)OC(C)(C)C (stereo unspecified) was read as FBPA Giardia inh -12.3%.
Screening Oc1ccc(CNc2ccccc2)c2cccnc12 returned FBPA Giardia inh inconclusive, AmpC no deterg -49.6%, AmpC detergent inconclusive and Sm TGR inh 0.251µM*.
O=C1c2ccccc2C(=O)N1CCSc1ncn[nH]1 was read as FBPA Giardia inh -20.0%, AmpC no deterg -13.7%, AmpC detergent -12.0% and Sm TGR inh -2.0%.
